The list is not random: actives were taken first. Their share in the collection is about 3.6%.
Pf apPOL block: Pf-apPOL inhibitors, biochemical, fluorescence; 0.25% of 210,000 active; Recombinant Pf-apPOL, molecular beacon fluorescence, 1.5 h; inhibition, % at 10 µM; Plasmodium falciparum apicoplast DNA polymerase (apPOL)
mHTT-CaM PPI inh: mutant huntingtin-calmodulin interaction inhibitors – biochemical, AlphaScreen, primary screen; AlphaScreen His-mHTT/GST-CaM binding, luminescence; inhibition, % at 15 µM; 3.6% of 190,000 active
Each line names hits and unclear results; the compound was inactive in the other large screens. Rule as the data show it: active = inhibition above about 50%; inactive = the rest.

c1ccc(N=c2scc(-c3ccccc3)n2CCN2CCOCC2)cc1	none
O=C(NC1CC1)C1CCN(S(=O)(=O)c2ccc3[nH]c4c(c3c2)CCCCC4)CC1	none
Cc1noc(C)c1CC(=O)N1CCCC2(C1)Nc1ccccc1NC2=NC(C)(C)C (stereo not drawn)	none
O=C(NC(c1ccccc1)c1ccccc1)c1cccnc1	none
COc1cc(C(CCN2CCCCC2)c2c(OC)cc(OC)c3c(-c4ccccc4)cc(=O)oc23)cc(OC)c1OC (stereo not drawn)	mHTT-CaM PPI inh 66.8
CCOC(=O)CC1(NC(=O)N2CC3CCCN3c3ccccc32)CCCCC1 (stereo not drawn)	mHTT-CaM PPI inh 64
COc1ccc2c(c1)NC1(CCN(C(=O)COc3ccc(F)cc3)CC1)c1cccn1-2	mHTT-CaM PPI inh 96
CCC(=O)N1N=C(CC)CC1(O)c1ccc(Br)cc1 (stereo not drawn)	none
CCc1nc(N2CCCC2=O)sc1C(=O)N1CCN(c2cc(C)ccc2C)CC1	mHTT-CaM PPI inh 95
CC1(C)OCC2(CO1)CN(C(=O)CCC(=O)c1ccccc1)C2	none
O=[N+]([O-])c1ccc(C2=Nn3c(nnc3-c3ccccc3Br)SC2)cc1	none
Cn1cnnc1C1CCCN(C(=O)c2ccc3ncccc3c2)C1 (stereo not drawn)	none
Cc1c(Cl)cccc1NC(=O)N1CC2CCCN2c2ccccc21 (stereo not drawn)	mHTT-CaM PPI inh 77
COc1ccc(-c2cc3n(n2)CCCN(Cc2ccccc2C)C3)cc1OC	mHTT-CaM PPI inh 73
Cc1cc(C2CCC(C(=O)N3CCOCC3)CN2C(=O)C2CCCC2)ccc1F (stereo not drawn)	none
COc1cc(NC(=O)N2c3ccccc3Sc3ccccc32)cc(OC)c1	none
O=C(c1ccc(I)o1)N1CCC(Cc2ccccc2)CC1	none
Cc1cccc(C(=O)N2CCC(=O)N([C@H](COCc3cccc(Cl)c3)Cc3ccccc3)CC2)c1	mHTT-CaM PPI inh 99
CCn1cc2c3c(cccc31)CN(C(=O)c1ccc(OC)c(F)c1)CC2	mHTT-CaM PPI inh 52
O=C(C=Cc1ccccc1)NC1CCCCC1N1C(=O)CSC1=O (stereo not drawn)	none
COCc1cc(C(C)(C)C)c(O)c(O)c1C(C)(C)C	mHTT-CaM PPI inh 62
Cc1ccn2c(NCc3ccccc3)c(-c3ccccc3O)nc2c1	mHTT-CaM PPI inh 80
Cc1ccc(C2CC(c3cccn3C)=NN2C(=O)CN(C)C(=O)C(C)C)cc1 (stereo not drawn)	mHTT-CaM PPI inh 62
NC(N)=Nc1nc(-c2ccc(O)c(O)c2)cs1	mHTT-CaM PPI inh 61
COc1ccc2cc(C(=O)Nc3ccc(OC)c(OC)c3)c(=Nc3ccc(C(=O)O)cc3)oc2c1	none
CCC1CCCCN1C(=O)c1ccc(Cl)c(Cl)c1 (stereo not drawn)	none
COc1cc(C2C(C#N)=C(N)Oc3n[nH]c(-c4ccc(Br)cc4)c32)cc(OC)c1O (stereo not drawn)	mHTT-CaM PPI inh 87
CCCN1C(=O)/C(=C\c2nc3ccccc3c(=O)[nH]2)c2ccccc21	none
COc1ccc(C2=NC3(CCCCC3)NC(c3ccccc3O)C2)cc1 (stereo not drawn)	mHTT-CaM PPI inh 59.0
COc1ccccc1CC(=O)N1CCCn2nc(-c3ccc(Cl)cc3)cc2C1	mHTT-CaM PPI inh 71
Cc1ccc(N2CCC(NS(=O)(=O)Cc3ccccc3)C2=O)cc1 (stereo not drawn)	none
CCOc1cc(-c2cc(OC)c(OC)c(OC)c2)cc(=O)c2c(C)oc(C)c12	none
O=C(Cn1[nH]c2c(cnc3ccc(Cl)cc32)c1=O)Nc1cccc(Cl)c1	none
Cc1nc(CC(=O)Nc2nc3c(s2)CCCC3)cs1	none
O=C(Oc1ccc2c(c1)OC(=Cc1ccncc1)C2=O)c1ccc2c(c1)OCO2	none
O=C(Nc1nc2c(F)cccc2s1)c1ccc([N+](=O)[O-])o1	none
O=C1C(=Cc2ccco2)Oc2c1ccc1c2CN(Cc2ccc3c(c2)OCO3)CO1	none
Cc1ccc(NC2=C(N3CCCCC3)C(=O)c3ccccc3C2=O)cc1	mHTT-CaM PPI inh 68.3
COc1cc(OC)c(/C=C2\NC(=O)N(CC(=O)Nc3ccc(C)cc3)C2=O)c(OC)c1	none
O=C1NC(=O)/C(=C\c2ccc(-c3ccc([N+](=O)[O-])cc3Br)o2)S1	none
Cc1ccc(S(=O)(=O)N2CCC(=O)N([C@H](COCc3cccc(C)c3)Cc3ccccc3)CC2)cc1	none
CCNC(=S)n1ccc(C)n1	none (no result: Pf apPOL block)
CN(C)c1ccc(CCCNS(=O)(=O)c2ccc(Cl)s2)cc1	mHTT-CaM PPI inh 65
O=C(/C=C/N1CCCCC1)c1cccs1	none (no result: Pf apPOL block)
COc1ccc(S(=O)(=O)Nc2ccc3oc(=O)sc3c2)cc1	none
COc1ccc(N(C)CN2C(=O)S/C(=C\c3ccc4c(c3)OCO4)C2=O)cc1	none
O=C(NCc1ccc(F)cc1)N1CCC2(CC1)Nc1ccccc1-n1cccc12	mHTT-CaM PPI inh 56
Cc1ccc(NC(=O)Cn2cnc3c2c(=O)n(C)c(=O)n3C)c([N+](=O)[O-])c1	none
C=CCn1c(=O)c2c(ncn2Cc2ccc(F)cc2)n(-c2ccc(F)cc2)c1=O	none
CCCN1CCN(C(=O)C2CCc3sc(C(=O)N4CCCC4)cc3C2)CC1 (stereo not drawn)	none
O=c1[nH]c2ccc(S(=O)(=O)NCc3ccco3)cc2s1	none
C=C[C@@H]1c2cc(C)ccc2N(S(=O)(=O)c2ccc(C)cc2)[C@H](c2ccc(C(C)(F)F)cc2)C1(C#N)C#N	mHTT-CaM PPI inh 90
Cc1cccc(-c2noc(C3CCCN3S(=O)(=O)c3ccc(Cl)cc3C)n2)c1 (stereo not drawn)	none
COc1cc([N+](=O)[O-])ccc1O	none (no result: Pf apPOL block)
OCCn1c(-c2ccc(Cl)c(Cl)c2)csc1=Nc1ccccc1	mHTT-CaM PPI inh 100
O=[N+]([O-])c1cc(F)c(N2CCOCC2)cc1N1CCCCC1	none
CCN(c1ccc(OC)cc1)S(=O)(=O)c1ccc2[nH]c3c(c2c1)CCCCC3	mHTT-CaM PPI inh 69.6
O=C(Nc1ccc2c(c1)OCCO2)C1CCN(c2cc(N3CCSCC3)ncn2)CC1	mHTT-CaM PPI inh 64
O=C(Cc1ccc(-c2ccccc2)cc1)Nc1nnc2n1CCS2	none
Cc1cc(Cl)c(OCCCN2CCOCC2)c(Br)c1	none
CN(CC(=O)N1N=C(c2ccccc2Cl)CC1c1ccc(F)cc1)C(=O)C1CC1 (stereo not drawn)	none
CC(C)n1c2ccc(Br)cc2c2nc3ccccc3nc21	Pf apPOL block 81.6
Cc1cccc(N2CCN(C(=O)C3CCCN(c4nnc5cccc(C)n45)C3)CC2)c1 (stereo not drawn)	none
Cc1cc(C)n(-c2ccc(C(=O)NCc3nc4ccccc4[nH]3)nn2)n1	none
Cc1cc(-c2c(C(=O)O)c(C)nn2-c2ccccc2)no1	none (no result: mHTT-CaM PPI inh)
COc1ccc(C2C3=C(CCCC3=O)Nc3ncnn32)c(OC)c1 (stereo not drawn)	none
CCOC(=Nc1ccc(OC(F)(F)F)cc1)SCC(=O)C(C)(C)C	none (no result: mHTT-CaM PPI inh)
C=CCOc1ccc(/C=C2/C(=O)N(c3ccc(Cl)c(Cl)c3)N=C2C)cc1OC	none
O=C(CSc1ncn[nH]1)n1c2c(c3ccccc31)CCCC2	mHTT-CaM PPI inh 57
CC(C)CCNC(=O)C1(C)CCC(=O)N1CCN1CCN(c2cccc(Cl)c2)CC1 (stereo not drawn)	none
Cc1ccc(NC(=O)CSc2nc3nc(C)cc(C)n3n2)c(C)c1	none
COc1cc(OC)c2ccc(=O)oc2c1C(CCN1CCCCC1)c1ccc(N(C)C)cc1 (stereo not drawn)	none
O=C(C=Cc1ccco1)c1ccc(O)cc1	none
CC12CCC(C1)C(C)(C)C2OCC(O)CN1CCN(c2cccc(C(F)(F)F)c2)CC1 (stereo not drawn)	mHTT-CaM PPI inh 65
FC(F)(F)c1cccc(N=Cc2c(-c3ccccc3)nc3n2CCS3)c1	none (no result: mHTT-CaM PPI inh)
